In PubChem BioAssay (NCATS):
Inconclusive results are not listed. A call without a number means that no potency is given here. Activity calls are given as the source filed them. Calls follow the shape of the dose curve; as a rule, active = well fitted inhibition curve with a large enough effect; inconclusive = small, poorly fitted or top-dose-only effect; inactive = no such curve, though single readings can be large or run the other way.

Assay: qHTS assay for measurement of the activity of small molecule inhibitors on Zika virus induced Caspase-3 activity in human iPSC derived neural progenitor cells (hNPCs) (AID 1224857); also: nearly all actives have a fitted effect of over 65% in size
Conditions: hNPCs ZIKV-induced caspase-3/7, Caspase-Glo luminescence, 6 h; series mostly up to 45.7 µM
From the text: National Center for Advancing Translational Sciences [NCATS]
Johns Hopkins University School of Medicine
Increase in the Caspase-3 activity indicates an activation of apoptosis cell death pathway caused by Zika virus infection in certain types of neuronal cells including human neural progenitor cells (hNPCs), astrocytes, and astrocytoma cell line (SNB-19). This cell-based caspase-3 activity assay measures the increased caspase-3 activity in the human iPSC derived neural progenitor cells (hNPCs) after a 6-hour Zika virus infection with a luminescence readout. A decrease in the luminescence signal in this assay by small molecule treatment indicates an inhibitory effect of that small molecule on the Zika virus induced caspase-3 activity that may correlate with its effect on reduction of Zika virus caused cell death.
The medium for hNPCs consists of DMEM/F12, N2 supplement (ThermoFisher, Cat.# 17502048), NEAA (ThermoFisher, Cat. # 11140050), 2 ug/ml heparin, 2 uM cyclopamine, and B27 (ThermoFisher, Cat. # 17504044). A Caspase-Glo 3/7 assay kit (catalog number G8092; Promega, Madison, WI) was used to detect caspase-3 activity induced by Zika virus infection in human cells. The reagent mixture was reconstituted as described in the protocol from the manufacturer. Polystyrene tissue culture treated and PDL coated white plates were obtained from Greiner Bio-One (Monroe, NC). Cells were seeded in 384- or 1536-well assay plates and cultured at 37 C with 5% CO2 for 16 to 20 hours. The typical cell seeding density in the 1536-well plate assay is 350 cells/well in 3 ul medium for hNPCs in tissue culture treated plates. Compounds were added to cells and incubated for one hour before addition of ZIKV solution to cells (2 FFU/cell). After incubation at 37 C with 5% CO2 for 6 hours, the reagent mixture of Caspase-Glo 3/7 assay kit was added to each well, followed by incubation at room temperature for 30 minutes. The luminescence intensity of the assay plates was measured using a ViewLux plate reader (PerkinElmer). Data were normalized by using the cell-containing wells without ZIKV as a negative control (0% induction of caspase 3/7 activity) and wells containing ZIKV infected cells (Caspase-3 activity induced) as a positive control (100% induction of caspase 3 activity). The percentage inhibitions of the increased Caspase-3 activity by small molecule inhibitors were then calculated.
Potency is read from the fitted curve at half-maximal effect.

SMILES | Potency
O=C(c1ccc(F)cc1)N1CCC[C@H](c2nc(-c3ccc(F)cc3)no2)C1 | inactive
N#CC(=Cc1ccc(O)c(O)c1)C(=O)NCc1ccccc1 | inactive
Cc1ccccc1C(=O)Nc1ccc(C(=O)N2CCCC(O)c3cc(Cl)ccc32)c(C)c1 (stereo not given) | inactive
COc1ccc(S(=O)(=O)Nc2cccnc2Nc2ccc(O)cc2)cc1 | inactive
COc1ccc(S(=O)(=O)Nc2cc(-c3c(O)ccc4ccccc34)c(O)c3ccccc23)cc1 | inactive
N#CC(=C(N)Sc1ccc(N)cc1)c1ccccc1C(F)(F)F | inactive
C#CCC(Cc1cnc2nc(N)nc(N)c2n1)c1ccc(C(=O)N[C@@H](CCC(=O)O)C(=O)O)cc1 (stereo not given in full) | inactive
C=CC[C@@H]1C=C(C)C[C@H](C)C[C@H](OC)[C@H]2O[C@@](O)(C(=O)C(=O)N3CCCC[C@H]3C(=O)O[C@H](C(C)=C[C@@H]3CC[C@H](O)[C@H](OC)C3)[C@@H](C)[C@@H](O)CC1=O)[C@@H](C)C[C@@H]2OC | inactive
Cn1cc(C=CC(=O)c2cccc(F)c2)cc1C=CC(=O)NO | inactive
C=CCNC1=C2C[C@@H](C)C[C@H](OC)[C@@H](O)[C@@H](C)C=C(C)[C@H](OC(N)=O)[C@@H](OC)C=CC=C(C)C(=O)NC(=CC1=O)C2=O | inactive
CC[C@@]1([C@@H]2O[C@@H]([C@H]3O[C@@](O)(CO)[C@H](C)C[C@H]3C)C[C@H]2C)CC[C@H]([C@]2(C)CC[C@]3(C[C@H](O)[C@@H](C)[C@@H]([C@@H](C)[C@@H](OC)[C@H](C)C(=O)O)O3)O2)O1 | inactive
CCCNC(=O)[C@H]1O[C@H]1C(=O)N[C@H](C(=O)N1CCC[C@@H]1C(=O)OC)C(C)CC (stereo not given in full) | inactive
CCOC(=O)N1CCN([N+]([O-])=NOc2ccc([N+](=O)[O-])cc2[N+](=O)[O-])CC1 | inactive
Cc1cc(O)c2c(c1)C(=O)c1cccc(O)c1C2=O | inactive
Cn1cc(C[C@@H](N)C(=O)O)c2ccccc21 | inactive
Nc1ccn(C2CO[C@H](CO)O2)c(=O)n1 (stereo not given in full) | inactive
Cn1cnc2c(F)c(Nc3ccc(Br)cc3F)c(C(=O)NOCCO)cc21 | inactive
CC(C)(O)CC[C@@H](O)[C@](C)(O)[C@H]1CC[C@@]2(O)C3=CC(=O)[C@@H]4C[C@@H](O)[C@@H](O)C[C@]4(C)[C@@H]3CC[C@]12C | inactive
COc1cccc2c1C(=O)c1c(O)c3c(c(O)c1C2=O)C[C@@](O)(C(C)=O)C[C@H]3O[C@H]1C[C@H](N)[C@H](O)[C@H](C)O1 | inactive
O=C(O)[C@H](CC(=O)N1C[C@@H]2CCCC[C@H]2C1)Cc1ccccc1 | 23.5 µM (active)

SMILES | Potency
CC(=O)O[C@H]1C[C@@H]2CC[C@H]3[C@H]4C[C@H]([N+]5(C)CCCCC5)[C@@H](OC(C)=O)[C@@]4(C)CC[C@@H]3[C@@]2(C)C[C@H]1N1CCCCC1 | inactive
CCCNS(=O)(=O)Nc1ncnc(OCCOc2ncc(Br)cn2)c1-c1ccc(Br)cc1 | inactive
CC(=O)NC(CS)C(=O)O (stereo not given) | inactive
CC(=O)O[C@@]12CO[C@H]1C[C@H](O)[C@@]1(C)C(=O)[C@H](O)C3=C(C)[C@@H](OC(=O)C(O)[C@@H](NC(=O)OC(C)(C)C)c4ccccc4)C[C@@](O)([C@@H](OC(=O)c4ccccc4)[C@@H]21)C3(C)C (stereo not given in full) | inactive
O=C(C=CC#Cc1cccc(NS(=O)(=O)c2ccccc2)c1)NO | inactive
CCN(CC)Cc1ccc2cc(COC(=O)Nc3ccc(C(=O)NO)cc3)ccc2c1 | inactive
COc1cc([C@@H]2c3cc4c(cc3[C@@H](O[C@@H]3O[C@@H]5CO[C@@H](c6cccs6)O[C@@H]5[C@H](O)[C@@H]3O)[C@H]3COC(=O)[C@H]23)OCO4)cc(OC)c1O | inactive
COC[C@H](NC(=O)c1cnc(C)s1)C(=O)N[C@@H](COC)C(=O)N[C@@H](Cc1ccccc1)C(=O)[C@@]1(C)CO1 | inactive
O=C(C[C@@H]1CC=CCCC(=O)O[C@H](c2ccccc2)CNC1=O)NCc1ccc(Cl)cc1 | inactive
CCC[C@H]1C[C@H](C(=O)N[C@@H]([C@@H]2O[C@@H](SC)[C@@H](O)[C@@H](O)[C@@H]2O)[C@H](C)Cl)N(C)C1 | inactive
CC1(C)[C@H](O[C@H]2O[C@H](C(=O)O)[C@@H](O)[C@H](O)[C@H]2O[C@@H]2O[C@H](C(=O)O)[C@@H](O)[C@H](O)[C@H]2O)CC[C@@]2(C)[C@H]1CC[C@]1(C)[C@H]2C(=O)C=C2[C@H]3C[C@@](C)(C(=O)O)CC[C@]3(C)CC[C@]21C | inactive
Cc1ccc2nc(NCCN)c3ncc(C)n3c2c1 | inactive
C[C@H](NC(=O)[C@@H](O)c1cc(F)cc(F)c1)C(=O)N[C@@H]1C(=O)N(C)c2ccccc2-c2ccccc21 | inactive
CCOc1cc2ncc(C#N)c(Nc3ccc(OCc4ccccn4)c(Cl)c3)c2cc1NC(=O)C=CCN(C)C | inactive
Cc1cc(Nc2ncc3c(n2)N(C)C(=O)N(c2cc(NC(=O)c4cccc(C(F)(F)F)c4)ccc2C)C3)n(C)n1 | inactive
CC[C@H]1OC(=O)[C@H](C)[C@@H](O[C@H]2C[C@@](C)(OC)[C@@H](O)[C@H](C)O2)[C@H](C)[C@@H](O[C@@H]2O[C@@H](C)C[C@H](N(C)C)[C@@H]2O)[C@](C)(O)C[C@@H](C)C(=O)[C@H](C)[C@@H](O)[C@]1(C)O | inactive
CCOC(=O)[C@@H](N)Cc1ccc(-c2cc(O[C@H](c3ccc(Cl)cc3-n3ccc(C)n3)C(F)(F)F)nc(N)n2)cc1 | inactive
Cc1[nH]c(C=C2C(=O)Nc3ccccc32)c(C)c1CCC(=O)O | 16.6 µM (active)
COC(=O)C=CC(=O)OC | inactive
CCn1c(=O)c2c(nc(C=Cc3ccc(OC)c(OC)c3)n2C)n(CC)c1=O | inactive
